The experiment in a line: qHTS for Inhibitors of the Aldehyde Dehydrogenase Family (ALDH1A2, ALDH1A3, ALDH2, ALDH3A1) (AID 2061307). Further: nearly all actives have a fitted effect of over 50% in size. On potency: test system not described further here.

Results filed as inconclusive are left out. Where a call stands in place of a potency, no number is given. Active and inactive are the calls of the source. The call rests on the fitted dose curve; in most records, active means well fitted inhibition curve with a large enough effect; inconclusive means small, poorly fitted or top-dose-only effect; inactive means no such curve, though single readings can be large or run the other way.
Potency means the concentration at half of the fitted maximal effect.

As to `c1ccc(CCN(Cc2ccccc2)C2CCN(Cc3ccc4c(c3)OCCO4)CC2)cc1`, the Potency entry was “inactive”.
On to `O=C(Nc1cccc(Nc2ccccc2)c1)c1ccc(-c2cccc([N+](=O)[O-])c2)o1`, for which the Potency was 1.27 µM (active).
The entry for `CS(=O)Cc1cccc(C(=O)Nc2cccc3cccnc23)c1` (stereo not drawn) is “inactive”; for `COc1cc(O)c(C(CC(=O)N2CC(C)CC(C)C2)c2ccccc2Cl)c(OC)c1` (stereo not drawn) it is 1 µM (active); for `COc1ccc(OC)c(NC(=O)c2cc3cccc(OC)c3oc2=O)c1` it is “inactive”.
The entry for `O=C1CCc2ccc(NC(=O)c3ccn(-c4ccccc4F)n3)cc2N1` is “inactive”; for `COc1cccc2cc(C(=O)Nc3ccc(F)c(F)c3)c(=O)oc12` it is “inactive”.
Take `CCOc1ccc(CCNC(=O)c2cc3occc3[nH]2)cc1OCC`: the Potency entry is “inactive”.
On to `COc1ccc(NC(=O)c2cc(C3CC3)nc3c2c(C)nn3-c2ccccc2)cc1OC`, for which the Potency result is “inactive”.
As to `c1ccc(CCN(Cc2ccccc2)C2CCN(c3ccccc3)CC2)cc1`, the Potency entry was “inactive”.
The figure for `CC(=O)N1CCC(Nc2ncnc3scc(-c4ccccc4)c23)CC1` is 6.31 µM (active); for `O=C(CSc1n[nH]c2nc3ccccc3n12)Nc1cc(C(F)(F)F)ccc1Cl` it is 15.8 µM (active); for `Cc1c(NCCOc2ccccc2F)cccc1C(N)=O` it is “inactive”.

Values taken from PubChem BioAssay (NCATS).
